The results in this text go back to PubChem BioAssay (EPA / NIEHS).

Records with an inconclusive call do not appear. Activity calls are given as the source filed them. Rule for the calls, unless noted: active = hit-call score of the fitted dose curve at least 0.9, where 1 is the maximum; inconclusive = response in the unintended direction; inactive = score below 0.9.

For assay [1], the system named is guinea pig Dopamine Transporter (DAT), gene 100714898. As to the kind of experiment: NVS_TR_gDAT: NovaScreen (NVS) Transporter Assay for guinea pig Dopamine Transporter (DAT) (AID 2283369).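 Note: active compounds lower bound radioligand signal relative to DMSO.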 The method, boiled down:
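Guinea pig striatal membranes, cell-free radioligand binding with filter-based scintillation counting, read 2 h after dosing. Loss of signal versus DMSO baseline; single-concentration primary (25 uM) then concentration-response up to 50 uM.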

For assay [2], the target named is human Dopamine Transporter (DAT), SLC6A3 (gene 6531) (UniProt Q01959). The assay is described as follows: NVS_TR_hDAT: NovaScreen (NVS) Transporter Assay for human Dopamine Transporter (DAT) (AID 2283374).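 Note: activity means loss of bound radioligand signal relative to DMSO.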 The method, boiled down:
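Test chemicals were first screened in duplicate at 25 uM, with actives retested as concentration series. Displacement of a specific radioligand from cell-free human dopamine transporter was measured after 1 h by filtration and scintillation counting.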

In assay [3] the target is Norway rat Vesicular Monoamine Transporter (VMAT2), neurotransmitter transporter, Slc18a2 (gene 25549) (UniProt Q01827). The assay is described as follows: NVS_TR_rVMAT2: NovaScreen (NVS) Transporter Assay for Norway rat Vesicular Monoamine Transporter (VMAT2), neurotransmitter transporter (AID 2283376).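 Note: actives lower the bound radioligand signal below the DMSO level.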 The method, boiled down:
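Tissue: rat forebrain extract. Format: competitive radioligand binding, cell-free. Timepoint: 1 h. Readout: filter radiodetection/scintillation. Screen: 25 uM in duplicate, then concentration series for actives. Baseline: DMSO.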

The target in assay [4] is human Norepinephrine Transporter (NET), SLC6A2 (gene 6530) (UniProt P23975). As to the kind of experiment: NVS_TR_hNET: NovaScreen (NVS) Transporter Assay for human Norepinephrine Transporter (NET) (AID 2283377).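 For AC50: displacement of radioligand from human NET seen as loss of scintillation signal.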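 Note: cell-free membrane protein extracted from CHO cells expressing human NET.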 The procedure, abridged:
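Scintillation counts of filter-retained radioligand served as the readout, taken 1 h post-dosing in a cell-free CHO-derived system. Test chemicals ran first at 25 uM in duplicate; confirmed hits were retested across concentrations.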

Assay [5] concerns the target Estrogen receptor beta (Homo sapiens) (UniProt Q92731). The assay is described as follows: OT_ER_ERbERb_1440: Odyssey Thera (OT) 24-hour HEK293T Protein-Complementation Assay for Estrogen Receptor-beta/-beta Homodimer (AID 2283380).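 Note: fluorescence gain from ER beta LBD homodimer complementation read by laser scanning cytometry; scored as signal increase over DMSO baseline for both agonists and antagonists.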 The method, boiled down:
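Fluorescence increase, nuclear for agonists or whole-cell for antagonists, relative to DMSO vehicle, quantified by laser scanning cytometer after fixation and Draq5 staining. Readout from 24 h treatment of HEK293T cells carrying complementation-paired ER beta LBD (aa 310-547).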

Assay [6] deals with Estrogen receptor (Homo sapiens) (UniProt P03372). As to the kind of experiment: OT_ERa_GFPERaERE_0480: Odyssey Thera (OT) 8-hour HeLa Transcription Induction Assay for Estrogen Receptor (AID 2283381; active = hit-call score of the fitted dose curve at least 0.9, where 1 is the maximum; inactive = score below 0.9). The procedure, abridged: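 Fluorescent reporter signal, imaged by microscopy and scored with image-analysis algorithms, was taken 8 h after chemical dosing of HeLa cells; activity was fitted upward relative to DMSO.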

For assay [7] the target is unchanged. The assay is described as follows: OT_ERa_GFPERaERE_0120: Odyssey Thera (OT) 2-hour HeLa Transcription Induction Assay for Estrogen Receptor (AID 2283382). The method, boiled down: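 HeLa, 384-well, 2 h chemical exposure; GFP reporter induction (ERE), fluorescence microscopy; high content image analysis; positive fitting direction vs DMSO.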
Assay [8] has as its target Peroxisome proliferator-activated receptor gamma (Homo sapiens) (UniProt P37231). As to the kind of experiment: NVS_NR_hPPARg: NovaScreen (NVS) Nuclear Receptor Binding Assay for human Peroxisome Proliferator-activated Receptor gamma (PPARg) (AID 2283370). The procedure, abridged: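 Cell-free fluorescence polarization binding to human PPARg protein, read 2 h after dosing. Primary screen in duplicate at 25 uM, actives followed in concentration series; loss of signal relative to DMSO scored.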

Assay [9] has as its target mouse Estrogen Receptor alpha (Era), Esr1 (gene 13982) (UniProt P19785). The assay is described as follows: NVS_NR_mERa: NovaScreen (NVS) Nuclear Receptor Binding Assay for mouse Estrogen Receptor alpha (Era) (AID 2283378).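 Note: hit means loss of bound radioligand signal relative to DMSO.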 The method, boiled down:
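Cell-free radioligand competitive displacement binding, read by filter-based scintillation counting 18 h after dosing. Primary screen run in duplicate at 25 uM, actives retested in concentration series; loss of signal versus DMSO.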

For assay [10], the target named is Retinoic acid receptor RXR-alpha (Homo sapiens) (UniProt P19793). As to the kind of experiment: OT_NURR1_NURR1RXRa_0480: Odyssey Thera (OT) 8-hour HEK293T Protein Complementation Assay for Nurr1/retinoid X receptor (RXR) (AID 2283385). The method, boiled down:
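8 h compound exposure, HEK293T; Nurr1/RXRα fragment complementation; fluorescence intensity; positive fitting direction vs DMSO baseline.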

In assay [11] the target is guinea pig Sigma Receptor, Non-selective Binding, SIGMAR1 (gene 100135589) (UniProt Q60492). The assay is described as follows: NVS_OR_gSIGMA_NonSelective: NovaScreen (NVS) Nuclear Receptor Binding Assay for guinea pig Sigma Receptor, Non-selective Binding (AID 2283367). The method, boiled down:
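gp brain membr., radioligand displacement, 1 h, filtration + scint. counting; DMSO = baseline; 25 uM x2 primary, conc.-response confirm.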

The target of assay [12] is Bile acid receptor (Homo sapiens) (UniProt Q96RI1). As to the kind of experiment: OT_FXR_FXRSRC1_0480: Odyssey Thera (OT) 8-hour HEK293T Protein-Complementation Assay for Farnesoid X receptor/SRC-1 Co-activator (AID 2283383). The procedure, abridged:
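Human kidney HEK293T cells carried FXR/SRC-1 fragment-complementation constructs. Compounds were added and incubated 8 h. Reporter reassembly upon receptor–co-activator interaction was then quantified by fluorescence, with curves fitted in the positive direction relative to DMSO.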

Assay [13] shares this target. The assay is described as follows: OT_FXR_FXRSRC1_1440: Odyssey Thera (OT) 24-hour HEK293T Protein-Complementation Assay for Farnesoid X receptor/SRC-1 Co-activator (AID 2283384). The method, boiled down:
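Compounds are applied to human kidney HEK293T cells expressing bait and prey fused to reporter protein fragments; after 24 h, reconstituted reporter fluorescence is measured. Activity is fitted as signal gain over DMSO.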

The target of assay [14] is Agonist Androgen Response Element (ARE), AR (gene 367) (UniProt P10275). As to the kind of experiment: OT_AR_ARELUC_AG_1440: Odyssey Thera (OT) 24-hour CHO-K1 Luciferase Assay for Agonist Androgen Response Element (ARE) (AID 2283379). The procedure, abridged:
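Agonist mode, 24 h exposure in CHO-K1 ARE-luciferase cells; values reflect luminescence induction over vehicle.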

In assay [15] the target is rat Serotonin Transporter (SERT), Slc6a4 (gene 25553) (UniProt P31652). The assay is described as follows: NVS_TR_rSERT: NovaScreen (NVS) Transporter Assay for rat Serotonin Transporter (SERT) (AID 2283375). The method, boiled down: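 Rat forebrain membranes; radioligand displacement at SERT read by filter-based scintillation counting, 1 h after dosing. Screened in duplicate at 25 uM, actives then run in concentration series; loss of signal versus DMSO baseline.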

The target of assay [16] is rat Androgen Receptor (AR), Ar (gene 24208) (UniProt P15207). As to the kind of experiment: NVS_NR_rAR: NovaScreen (NVS) Nuclear Receptor Binding Assay for rat Androgen Receptor (AR) (AID 2283366). The method, boiled down:
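Cell-free radioligand binding on extracts of prostate from testosterone-pretreated rats, read by filter-based scintillation counting 18 h after dosing. Loss of bound signal fitted positively versus DMSO; primary screen in duplicate at 25 uM, actives followed up in concentration series.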

Sequence of Peroxisome proliferator-activated receptor gamma (Homo sapiens) (P37231 whole entry, looked up): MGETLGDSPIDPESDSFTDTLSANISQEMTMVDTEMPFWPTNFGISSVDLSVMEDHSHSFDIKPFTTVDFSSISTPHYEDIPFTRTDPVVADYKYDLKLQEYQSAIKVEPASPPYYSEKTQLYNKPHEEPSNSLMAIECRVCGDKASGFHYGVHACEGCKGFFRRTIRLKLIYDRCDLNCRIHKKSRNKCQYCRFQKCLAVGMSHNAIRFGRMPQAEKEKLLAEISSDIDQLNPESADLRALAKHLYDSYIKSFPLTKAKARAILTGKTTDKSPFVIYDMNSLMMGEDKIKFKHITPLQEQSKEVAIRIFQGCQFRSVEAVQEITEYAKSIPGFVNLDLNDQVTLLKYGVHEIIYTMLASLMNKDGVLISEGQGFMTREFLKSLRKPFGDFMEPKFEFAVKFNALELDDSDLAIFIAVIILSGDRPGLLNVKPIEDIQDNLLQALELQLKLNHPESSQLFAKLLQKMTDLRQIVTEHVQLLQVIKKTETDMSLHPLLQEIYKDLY
Sequence of human Norepinephrine Transporter (NET), SLC6A2 (gene 6530) (P23975 whole entry, looked up): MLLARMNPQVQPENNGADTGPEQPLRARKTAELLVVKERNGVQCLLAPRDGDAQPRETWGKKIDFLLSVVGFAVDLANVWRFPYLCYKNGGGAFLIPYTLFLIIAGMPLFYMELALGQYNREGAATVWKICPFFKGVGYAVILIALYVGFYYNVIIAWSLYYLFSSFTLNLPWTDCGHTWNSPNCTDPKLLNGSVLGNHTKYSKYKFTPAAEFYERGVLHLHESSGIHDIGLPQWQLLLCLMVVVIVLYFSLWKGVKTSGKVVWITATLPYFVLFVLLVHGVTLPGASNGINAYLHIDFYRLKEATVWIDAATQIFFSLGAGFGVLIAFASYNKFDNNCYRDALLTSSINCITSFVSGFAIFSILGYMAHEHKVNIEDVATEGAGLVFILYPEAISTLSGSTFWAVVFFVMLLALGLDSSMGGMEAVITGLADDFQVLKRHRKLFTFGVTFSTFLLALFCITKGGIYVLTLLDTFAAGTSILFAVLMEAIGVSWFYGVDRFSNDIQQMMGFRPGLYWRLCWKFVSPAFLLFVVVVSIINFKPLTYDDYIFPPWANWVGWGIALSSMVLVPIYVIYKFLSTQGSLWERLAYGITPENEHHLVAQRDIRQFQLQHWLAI
Sequence of mouse Estrogen Receptor alpha (Era), Esr1 (gene 13982) (P19785 whole entry, looked up): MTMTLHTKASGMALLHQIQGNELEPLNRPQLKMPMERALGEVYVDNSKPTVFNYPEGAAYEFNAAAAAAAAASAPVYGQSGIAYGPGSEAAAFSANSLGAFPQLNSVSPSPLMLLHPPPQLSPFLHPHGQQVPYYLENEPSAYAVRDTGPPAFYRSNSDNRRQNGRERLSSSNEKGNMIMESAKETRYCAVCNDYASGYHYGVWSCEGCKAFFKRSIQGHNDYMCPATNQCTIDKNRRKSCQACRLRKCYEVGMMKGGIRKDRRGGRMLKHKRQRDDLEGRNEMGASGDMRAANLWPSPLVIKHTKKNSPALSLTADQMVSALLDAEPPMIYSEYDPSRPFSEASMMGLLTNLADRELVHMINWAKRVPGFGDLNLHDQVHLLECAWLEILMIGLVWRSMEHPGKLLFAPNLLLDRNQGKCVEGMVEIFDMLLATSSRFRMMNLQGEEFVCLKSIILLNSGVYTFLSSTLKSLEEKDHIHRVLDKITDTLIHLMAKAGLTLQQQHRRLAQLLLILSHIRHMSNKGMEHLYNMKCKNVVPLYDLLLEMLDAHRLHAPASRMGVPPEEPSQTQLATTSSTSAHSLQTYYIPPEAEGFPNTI
Sequence of Retinoic acid receptor RXR-alpha (Homo sapiens) (P19793 whole entry, looked up, the tested form may be a part): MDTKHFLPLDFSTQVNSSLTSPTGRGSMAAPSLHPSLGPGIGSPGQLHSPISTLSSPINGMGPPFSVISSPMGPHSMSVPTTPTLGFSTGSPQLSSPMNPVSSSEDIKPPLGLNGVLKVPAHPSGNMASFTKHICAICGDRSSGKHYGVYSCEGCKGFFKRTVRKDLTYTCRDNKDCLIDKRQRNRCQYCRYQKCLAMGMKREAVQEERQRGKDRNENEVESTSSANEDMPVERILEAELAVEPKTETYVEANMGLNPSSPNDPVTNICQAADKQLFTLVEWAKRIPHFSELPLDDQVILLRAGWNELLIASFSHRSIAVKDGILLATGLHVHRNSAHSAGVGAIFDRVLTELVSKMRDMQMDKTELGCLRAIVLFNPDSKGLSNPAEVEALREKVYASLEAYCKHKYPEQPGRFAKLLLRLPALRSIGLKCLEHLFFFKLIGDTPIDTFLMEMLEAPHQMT
Sequence of rat Serotonin Transporter (SERT), Slc6a4 (gene 25553) (P31652 whole entry, looked up): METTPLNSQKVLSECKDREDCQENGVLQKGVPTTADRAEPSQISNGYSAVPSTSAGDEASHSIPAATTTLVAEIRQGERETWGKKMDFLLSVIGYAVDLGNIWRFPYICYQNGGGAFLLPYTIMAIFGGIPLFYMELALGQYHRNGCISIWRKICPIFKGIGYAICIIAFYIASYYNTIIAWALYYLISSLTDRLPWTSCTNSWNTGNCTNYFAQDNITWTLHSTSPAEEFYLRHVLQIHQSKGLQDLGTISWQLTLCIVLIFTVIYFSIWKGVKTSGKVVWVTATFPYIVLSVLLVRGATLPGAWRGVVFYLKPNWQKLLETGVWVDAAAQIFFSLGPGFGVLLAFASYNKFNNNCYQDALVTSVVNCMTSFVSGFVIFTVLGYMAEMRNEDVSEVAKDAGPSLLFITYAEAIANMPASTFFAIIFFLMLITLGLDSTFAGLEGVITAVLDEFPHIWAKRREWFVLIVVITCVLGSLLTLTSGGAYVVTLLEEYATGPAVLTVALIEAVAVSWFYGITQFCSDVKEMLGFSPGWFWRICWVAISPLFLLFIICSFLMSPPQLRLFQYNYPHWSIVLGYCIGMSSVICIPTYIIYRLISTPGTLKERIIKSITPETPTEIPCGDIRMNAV
Sequence of Bile acid receptor (Homo sapiens) (Q96RI1 whole entry, looked up, the tested form may be a part): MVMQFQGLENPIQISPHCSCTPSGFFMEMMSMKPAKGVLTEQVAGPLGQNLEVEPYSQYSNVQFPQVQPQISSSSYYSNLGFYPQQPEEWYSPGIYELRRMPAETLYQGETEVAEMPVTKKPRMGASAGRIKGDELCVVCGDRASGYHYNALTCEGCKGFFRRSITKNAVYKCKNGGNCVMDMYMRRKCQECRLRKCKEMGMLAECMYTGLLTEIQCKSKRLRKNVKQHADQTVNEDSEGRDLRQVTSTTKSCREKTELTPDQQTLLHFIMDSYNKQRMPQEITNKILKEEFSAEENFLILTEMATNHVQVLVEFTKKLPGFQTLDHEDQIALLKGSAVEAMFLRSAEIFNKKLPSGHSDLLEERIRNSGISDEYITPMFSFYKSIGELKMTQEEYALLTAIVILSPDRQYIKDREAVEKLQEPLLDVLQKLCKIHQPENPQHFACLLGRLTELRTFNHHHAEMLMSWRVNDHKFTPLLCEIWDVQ
Sequence of Estrogen receptor (Homo sapiens) (P03372 whole entry, looked up): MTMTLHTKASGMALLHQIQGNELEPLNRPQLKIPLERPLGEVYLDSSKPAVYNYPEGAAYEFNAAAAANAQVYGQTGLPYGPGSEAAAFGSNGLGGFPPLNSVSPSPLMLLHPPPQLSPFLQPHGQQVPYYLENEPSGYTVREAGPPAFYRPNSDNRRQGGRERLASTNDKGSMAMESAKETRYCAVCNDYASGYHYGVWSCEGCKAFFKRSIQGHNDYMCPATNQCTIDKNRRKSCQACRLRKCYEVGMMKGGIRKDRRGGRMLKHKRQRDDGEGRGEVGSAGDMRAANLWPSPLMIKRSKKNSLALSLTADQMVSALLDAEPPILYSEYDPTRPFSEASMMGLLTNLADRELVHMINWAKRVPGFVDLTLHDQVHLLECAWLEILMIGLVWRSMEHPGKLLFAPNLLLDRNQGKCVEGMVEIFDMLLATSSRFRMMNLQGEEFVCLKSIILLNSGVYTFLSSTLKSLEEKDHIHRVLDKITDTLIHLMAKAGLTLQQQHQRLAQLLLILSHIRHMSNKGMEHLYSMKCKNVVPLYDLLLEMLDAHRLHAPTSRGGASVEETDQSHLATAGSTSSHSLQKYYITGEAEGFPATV
Sequence of Estrogen receptor beta (Homo sapiens) (Q92731 whole entry, looked up, the tested form may be a part): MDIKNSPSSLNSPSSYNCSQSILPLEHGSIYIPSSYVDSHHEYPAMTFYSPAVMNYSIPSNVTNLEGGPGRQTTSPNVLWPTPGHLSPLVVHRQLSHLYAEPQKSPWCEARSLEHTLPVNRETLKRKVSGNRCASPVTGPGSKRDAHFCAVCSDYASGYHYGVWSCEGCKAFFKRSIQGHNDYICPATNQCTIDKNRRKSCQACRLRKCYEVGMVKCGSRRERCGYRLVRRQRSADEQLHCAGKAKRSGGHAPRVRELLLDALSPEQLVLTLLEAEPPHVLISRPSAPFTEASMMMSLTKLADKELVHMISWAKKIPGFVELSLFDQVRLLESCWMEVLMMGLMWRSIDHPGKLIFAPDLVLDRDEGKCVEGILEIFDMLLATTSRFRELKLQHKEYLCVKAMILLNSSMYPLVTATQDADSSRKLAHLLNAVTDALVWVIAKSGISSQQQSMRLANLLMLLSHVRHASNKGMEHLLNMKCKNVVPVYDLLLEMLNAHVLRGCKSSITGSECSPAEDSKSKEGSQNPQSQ
Sequence of Norway rat Vesicular Monoamine Transporter (VMAT2), neurotransmitter transporter, Slc18a2 (gene 25549) (Q01827 whole entry, looked up): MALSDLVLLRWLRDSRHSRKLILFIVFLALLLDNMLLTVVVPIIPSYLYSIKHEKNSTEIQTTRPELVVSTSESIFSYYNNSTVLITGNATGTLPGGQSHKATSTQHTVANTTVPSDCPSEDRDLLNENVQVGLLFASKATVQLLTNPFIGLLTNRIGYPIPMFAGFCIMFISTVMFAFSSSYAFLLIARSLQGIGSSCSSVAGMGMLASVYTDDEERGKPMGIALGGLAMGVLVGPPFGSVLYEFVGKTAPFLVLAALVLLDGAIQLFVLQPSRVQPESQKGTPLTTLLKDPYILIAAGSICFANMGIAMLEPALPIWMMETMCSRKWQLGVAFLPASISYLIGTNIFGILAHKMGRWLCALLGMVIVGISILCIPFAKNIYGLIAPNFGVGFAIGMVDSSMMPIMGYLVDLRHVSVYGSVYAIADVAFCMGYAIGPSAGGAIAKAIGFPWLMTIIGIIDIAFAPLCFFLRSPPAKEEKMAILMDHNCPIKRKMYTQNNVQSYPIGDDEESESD

The term AC50 denotes the midpoint of the concentration-response curve, whichever way the signal moves. Consider `Oc1cccc(-c2ccccc2)c1`, for which the AC50 in [1] was 13.9 µM (active); in assay [2], 10.6 µM (active). In addition, the call in assay [3] and in assay [4] was inactive.

For `N#CCCC(Br)(C#N)CBr` (stereo not given), the AC50 in assay [1] is 7.56 µM (active); in assay [5], 11.9 µM (active). Besides, the compound was called inactive in assay [4], in assay [6] and in [7].

As for `Oc1c(Br)cc(Br)cc1Br`, the compound was classed as inactive in assay [8], in assay [9], in assay [5], in [6], in [7] and in assay [10].

Take `CCOC(=O)CCN(SN(C)C(=O)Oc1cccc2c1OC(C)(C)C2)C(C)C`: the AC50 in assay [11] was 15.8 µM (active); in assay [4], 9.18 µM (active).

As for `CC(C)=CC1C(C(=O)OCc2cccc(Oc3ccccc3)c2)C1(C)C` (stereo not given), the values for the AC50 in [2] and in [13] were 17.2 µM (active) and 12.3 µM (active), respectively. Moreover, the outcome in assay [5], in [6], in assay [7], in assay [12] and in assay [10] was inactive.

`COc1ccccc1N`: the compound was called inactive in assay [8].

On to `CCOCn1c(-c2ccc(Cl)cc2)c(C#N)c(Br)c1C(F)(F)F`, for which the call in [8], in assay [9], in assay [6] and in assay [7] was inactive. In addition, the AC50 was 12.6 µM (active) in assay [5], 12.3 µM (active) in assay [12], 3.05 µM (active) in assay [13] and 9.59 µM (active) in [10].

For `O=S1OC[C@@H]2[C@H](CO1)[C@]1(Cl)C(Cl)=C(Cl)[C@@]2(Cl)C1(Cl)Cl` (stereo not given in full), the AC50 is 14.9 µM (active) in assay [8]; 12.6 µM (active) in [6]; 43.3 µM (active) in [12]; 68.1 µM (active) in [13]; 91.8 µM (active) in [10]. Further, the call in assay [9], in assay [14] and in [7] was inactive.

With `N#Cc1ccccc1N`, in [15], the AC50 was 17.6 µM (active). Also, in assay [4], the result was inactive.

For `Nc1c(Oc2ccccc2)cc(O)c2c1C(=O)c1ccccc1C2=O`, the compound was called inactive in [16].

For `Cc1ccccc1OP(=O)(Oc1ccccc1)Oc1ccccc1`, the figures for the AC50 in assay [1] and in assay [2] were 13.9 µM (active) and 2.25 µM (active), respectively.

For `Cc1cc(Cl)ccc1OC(C)C(=O)O` (stereo not given), the call in assay [8], in assay [5], in assay [6], in assay [7] and in [10] was inactive.

Take `CC(C)(C)c1ccccc1O`: the result in assay [1], in [2], in assay [5] and in assay [10] was inactive.

As to `Nc1nc(N)nc(Cl)n1`, in assay [15], the call was inactive.

For the compound `Cc1ccc(CCl)cc1`, in assay [15], the AC50 was 16.6 µM (active).

For `CCC[CH2][Sn]([CH2]CCC)([CH2]CCC)[CH2]CCC`, the compound was classed as inactive in assay [8] and in assay [5]. For the same compound, the AC50 in assay [13] is 11.8 µM (active).

Turning to `O=[N+]([O-])c1cccc2ccccc12`, the AC50 in assay [15] was 9.17 µM (active).

With `OC(Cc1ccccc1Cl)(Cn1[nH]cnc1=S)C1(Cl)CC1` (stereo not given), the call in [16] was inactive.

Consider `CC(C)N(C(=O)CCl)c1ccccc1`, for which the AC50 in assay [1] is 11.8 µM (active); in assay [2] it was 11.1 µM (active); in assay [9], 6.48 µM (active). Besides, the result in assay [8], in assay [14], in assay [5], in assay [6] and in assay [7] was inactive.
